Data on 40 sequences can be found in the supplement of paper PMC6555819.

The subject of the test is VDR:RXRa (NR concentration 270 nM, RXRa partner concentration 90 nM). Briefly: PBM binding z-score (relative to random genomic background probes); higher = stronger binding; sequences stand for … in GC…GCGATTGACAGCGTAGAATGAAGG
The method, then: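 Protein-binding microarray (Agilent 4x180K custom design, double-stranded 60-nt probes: 5' GC cap, 34-nt variable region, 24-nt constant primer region; full probe sequence given). Purified or IVT nuclear receptor:RXRα heterodimers (3:1 NR:RXRα, mostly 270:90 nM) or homodimers were incubated for 1 h in PBS with 2% milk and no ligand, then detected with Alexa488 antibodies. Fluorescence from o1-orientation probes (~5 replicates averaged) was converted to z-scores against 500 random hg19 background probes. Variable regions are seed direct-repeat (DR0–DR5) sites, all their single-nucleotide variants and half-site ablations.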
Sequence ATATGTAGGTTACATCCGGGTCATCCAGGCTATG had a PBM binding z-score of 4.14.
For the sequence CGTCCAAGGTCATTGGAGGTCAGTGAAGACAGAT, the PBM binding z-score worked out at 7.03.
The sequence TCGAGTAGGTCACGGGGGCATTCAGGGATGAAGA had a PBM binding z-score of 5.82.
Consider CCTACTGGACCAAGGTCATTGATCAGTCAAAGCA, for which the PBM binding z-score was found to be 3.44.
Sequence CGTCAAAGTTCAAGGTCACGTAACAGAAAGCAGC registered a PBM binding z-score of 5.84.
Regarding CGTCCAAGGTCAAAGGTCAATGAAGAGATGACGG, the PBM binding z-score came out at 7.06.
The sequence CGAACGAGGTCAAAGGACAGTGAAAGGCGACGTA registered a PBM binding z-score of 5.02.
The sequence CTCGAAAGGTCGTGCTCAGATGAGTATACCAAAC had a PBM binding z-score of 3.09.
In the case of CCTAGCAGGCCAATCTAGGTCACTCAAGGCTTGA, the PBM binding z-score worked out at 0.635.
Turning to TAGCCTAGGTTATGGGCCAGTATACCACGCGAAC, the PBM binding z-score was -0.0238.
Sequence ATCGAAAGGTCATGAGGTGAGTATACAGAAAGGC showed a PBM binding z-score of 5.78.
For the sequence CGTCCAAGGTTAAGGTCAGTGAAAGAGACTCGAA, the PBM binding z-score was 2.5.
Take CCTTAGGGGTCAAGGTTATAGCACGGGTGGTACG: the PBM binding z-score amounted to 6.11.
Regarding AACGAAAGGTCGAAGGTGAGTATACCCACCCGAA, the PBM binding z-score came to 2.9.
CAAAATAGGTCACAGAGGTCAAAGTCCGTGCGTA gave a PBM binding z-score of 8.21.
The value for GTTACAGGGTCAAGGCCAGAGTACGCGTATTGAT was 4.45; that for ATATGTAGGTTAAGCGTCATTCAGGTTGGTTCGC was 0.888; that for TTGCCTAGGTCATTGGGCCAGTATAGTACGCATC was 2.27.
Turning to CGAACGAGGTCATTGACAGGACAGTGAATAGTAA, the PBM binding z-score came to 5.64.
Regarding CCTTAAGGGTCACGAGGTTATAGCACGACGAGCG, the PBM binding z-score was determined as 6.02.
TGTATGAGGTTAAAGATCAGGGAACGTGGCGTCG: the PBM binding z-score was 2.15.
Consider GCTGCTAGGTCAACTGATGGTCAACTAAAGCTCG, for which the PBM binding z-score is 2.07.
Sequence CGTCCGAGGTCATAGGAGGTCAGTGAAGACAGAT displayed a PBM binding z-score of 7.1.
Sequence TTACCAAGGTCAAAGGTCGTTGATGCACGCCTTG showed a PBM binding z-score of 6.42.
As to CCTCGGAGGACAACAGGAGGTCATAGCTGCCAGA, the PBM binding z-score worked out at 3.57.
CGTCCAAGGTCAGCGGGTCAGTGAAAGCGACGTG: the PBM binding z-score is 4.57.
With CGTCCAAGGTCAAGGTCAATGAAAGAGACTCGAA the figure was 5.07.
With CGTTCAAGGTCAAAGGTCAGTGAAGAGATGACGG, the PBM binding z-score stood at 6.9.
Turning to CGTCCAAGGTCACGGTCAGTGAAAGAGACTCGAA, the PBM binding z-score is 5.13.
With TAGCCGAGGTCATTCAGGGGCCAGTATAGAAAGC the figure was 5.89.
ATCGAAAGGTCAAGGTGAGTATAGAGAAAGGGAA displayed a PBM binding z-score of 5.32.
Regarding AGAATGAGGTTACCAAAGGTCAGGGAAACGCTTG, the PBM binding z-score is 5.67.
In turn, TAGCCTAGGTCATACAGGGGCCAGTATAGAAAGC yielded a PBM binding z-score of 2.6.
With CGAACAAGGTCACCAGGACAGTGAAGAGGTTGGA the figure was 4.8; with ATCTCTAGGTTAAGATAGTTCAGTGAATGCAAAT, 2.26.
The value for CGAACTAGGTCAAGGACAGTAAATCTCCGCACGC was 1.33; that for CGAACTAGGTCAAAGGACATTGAAAGGCGACGTA was 1.88; that for GCTTACAGGTCAAAGGTTATAGCATGAATAGAAT was 5.51.
Regarding CGAACTAGGTCGCCAGGACAGTGAAGAGGTTGGA, the PBM binding z-score is -0.0336.
CGAACGAGGTCACCAGGACAGTGAAGAGGTTGGA registered a PBM binding z-score of 5.65.
